According to ChEMBL document CHEMBL3988442, “University of Dundee, Small-Polar-MMV Screening Library” (2021):
About 1,200 (3.2%) of roughly 38,000 compounds showed an effect of 50% or more. The median lay at about -58%. Shown is part of a subset that was picked to be rich in strong results.

test system: Plasmodium falciparum; assay: Calibr Malaria Delayed Death Assay SOP; format: functional, organism-based; design: scale not given: in the data most compounds retested in dose-response had high values; settings: concentration 4.99e-06 (unit not given; other assays of the set use mol/L)

Row | Compound | Percent Effect
1 | CC(C)(O)CCc1cccc(C(=O)NCc2cnn3cccnc23)c1 | -126.6%
2 | CCN1CCN(S(=O)(=O)c2cc(C)c(Cl)cc2Cl)CC1 | 62.85%
3 | CCn1ccnc1C1CCN(Cc2cccc(C)n2)CC1 | -98.55%
4 | CC(C)(C)OC(=O)N1CCN(S(=O)(=O)CCCC#N)C2(CCCCC2)C1 | -7.011%
5 | CS(=O)(=O)N1CCN(C(=O)c2cc(-c3ccc(Br)s3)n[nH]2)CC1 | 2.289%
6 | Cc1nc(CNC(=O)Nc2cc(F)ccc2OC(F)F)no1 | -136.5%
7 | CN(Cc1ccco1)C[C@H]1OC[C@@H]2CCN(Cc3ccncc3)C[C@@H]21.O=C(O)C(F)(F)F.O=C(O)C(F)(F)F.O=C(O)C(F)(F)F | -2.031%
8 | CCOCCN1CCN(C(C)C(=O)Nc2ccnn2C(C)C)CC1 (configuration not stated) | -116%
9 | Cc1cc(C)c2cc(CNC(C)C)c3nn(C)c(=O)n3c2c1 | 20.42%
10 | Oc1cccc(CNCCC2CCCO2)c1 (configuration not stated) | -6.783%
11 | Cc1cnn(CCNCc2c(C)nn(Cc3ccccc3)c2C)c1 | 31.58%
12 | COc1c(CNC2CCN(c3ncccn3)CC2)c(C)nn1C | -45.93%
13 | NC(=O)CN1CCC(NCc2cc(C(F)(F)F)ccc2Cl)CC1 | -47.52%
14 | COc1ccc(CN2CCNC(=O)CC2)cc1SC(F)(F)F | 74.78%
15 | CCS(=O)(=O)N1CCc2cc(C(=O)N(C)C)c(NCC3CC3)nc2CC1 | -99.83%
16 | CCCc1nc2c(c(C)c(C)n2CCN(C)C)c(N)c1CC | 89.53%
17 | Oc1ccc(Cl)cc1CNCc1cccc(C(F)(F)F)c1 | 88.68%
18 | COc1cc(NC(=O)NCC2CCCO2)cc(OC)c1 (configuration not stated) | -111.7%
19 | OC(COCc1cccs1)Cn1cc(Cl)cn1 (configuration not stated) | -34.56%
20 | COc1ccc(CNc2c(C)cnc3c2c(=O)n(C)c(=O)n3C)cc1 | -41.96%
21 | CC(C)(C)c1oc(C(N)=O)cc1CN1CCCCC(N)C1 (configuration not stated) | 3.928%
22 | CS(=O)(=O)NC[C@H]1Cn2c(-c3ccc(Cl)cc3)cnc2CO1 | 56.68%
23 | O=C(CCC(=O)NCc1cccc(Br)c1)NCCN1CCCC1 | -111.7%
24 | CC(C)[C@@H]1CN(CCOc2ccccc2)C[C@H]1NS(=O)(=O)N(C)C | 40.07%
25 | Cc1ccc(CNCc2nccn2C)c(OCC2CC2)c1 | -19.72%

Row | Compound | Percent Effect
26 | Cc1ccc(-c2n[nH]cc2CNCC2CCS(=O)(=O)C2)o1 (configuration not stated) | -9.681%
27 | Cn1ccnc1CN1CCN(CC(=O)NCc2ccccc2F)CC1 | -19.05%
28 | Cn1nc(CN2CCCCC(N)C2)c2c(Cl)cccc21 (configuration not stated) | 65.71%
29 | CC(=O)c1ccc(CNC(=O)c2c(C)cc(C)cc2C)nc1C | -62.27%
30 | CC(O)CN1CCN(C(=O)CCOC(C)C)CC1 (configuration not stated) | -34.58%
31 | COCC(O)CNC(=O)c1cc(COc2ccc3c(c2)CCCC3)on1 (configuration not stated) | -3.069%
32 | CN1CCO[C@@H]2CN(S(=O)(=O)c3ccccc3)C[C@@H]2C1.O=C(O)C(F)(F)F | -22.42%
33 | Cn1cnc(S(=O)(=O)NCCCN2CCCCCC2)c1Cl | -99.75%
34 | Cl.NC(=O)N1CC2(CCNCC2)c2cc(Cl)ccc21 | -64.91%
35 | COc1cccc(CN2CC[C@H]3[C@@H](C2)[C@H](c2ccsc2)CN3C(C)=O)c1 | 52.59%
36 | CC(C)Nc1nc(N2CCCC2)nc2c1CN(C)CC2 | 48.45%
37 | COc1c(CNC2CCCc3ccccc32)c(C(C)C)nn1C (configuration not stated) | 63.84%
38 | CC(=O)Nc1ccc(CN(C)Cc2snnc2C)cc1 | -153.1%
39 | O=C1NCCCC12CCN(Cc1ccc(SC3CCCCC3)o1)C2 (configuration not stated) | 54.2%
40 | CCOc1cccc(CNC(=O)NCC(O)c2cccc(F)c2)c1 (configuration not stated) | -6.007%
41 | CCn1cc(CNC(=O)CCc2nnc(-c3ccc(C)s3)o2)cn1 | -44.03%
42 | O=C(NCCc1nccs1)N1CCC(n2cccc2)CC1 | -128.4%
43 | Cc1nc(C)c(C)c(N2CCC(NCCOc3ccccc3)CC2)n1 | 61.44%
44 | CC(NCCNS(=O)(=O)c1cccc(Cl)c1)C1CCOCC1 (configuration not stated) | 24.26%
45 | CN1CCOC(CNC(=O)C2(c3cccc(C(F)(F)F)c3)CCCC2)C1 (configuration not stated) | 55.27%
46 | C[C@@H](O)CNc1c(NCc2ccco2)c(=O)c1=O | -66.82%
47 | Cn1cc(CN2C[C@H]3CCC[C@@H](CNc4ncccn4)[C@H]3C2)cn1.O=C(O)C(F)(F)F | -87.54%
48 | COc1nn(C)cc1-c1nnc(SCc2cccnc2)n1C | -46.9%
49 | COc1ccc(CN2CC[C@H](O)[C@@H]2Cc2cnn(C)c2)cc1.O=C(O)C(F)(F)F | -6.903%
50 | Cc1noc(C)c1CN1CC[C@H]2OCC[C@@]2(C(=O)NC2CCCC2)C1.O=C(O)C(F)(F)F | 8.677%

Row | Compound | Percent Effect
51 | CCN(CC)CCCNCC1CCOC(C)(C)C1 (configuration not stated) | -55.61%
52 | Cc1cnn(CCNCC(O)c2ccc3c(c2)OCCO3)c1 (configuration not stated) | -44.13%
53 | Cc1c(CN2C[C@H](O)[C@@H](N3CCOCC3)C2)[nH]c2ccc(F)cc12 | -95.14%
54 | CCOc1ccc2[nH]c(=O)c(CN3CCCCC3C)cc2c1 (configuration not stated) | -50.88%
55 | Cc1ccc(CNC(C)c2nnc3n2CCCC3)o1 (configuration not stated) | -20.3%
56 | CCc1nc2n(n1)CC(NCc1cc(OC)c3c(c1)OCCO3)CC2 (configuration not stated) | -60.23%
57 | CN(Cc1nnc(C2CCC2)o1)C(C(N)=O)c1cccc(F)c1 (configuration not stated) | -103%
58 | COc1ccc([C@@H]2NC(=O)N[C@H]3OCCC[C@H]32)cc1 | 13.26%
59 | CC1CCN(Cc2ccc(CNC(=O)c3ccn(C)c(=O)c3)cc2)CC1 | -16.27%
60 | Cc1nc(C)c(C(=O)Nc2cnn(CC(=O)NC3CCCC3)c2)s1 | -124.2%
61 | CCN(Cc1ccc(S(C)(=O)=O)cc1)Cc1nc(COC)no1 | -129.1%
62 | O=S(=O)(NCCN1CCCCC1Cn1cncn1)c1ccccc1 (configuration not stated) | -173.3%
63 | CN1CCN(c2ccccc2CNC(=O)CSC(F)(F)F)CC1 | 67.15%
64 | CCc1c(C)n(CCC#N)c2nc3ccccc3n2c1=O | -59.08%
65 | CC(O)(CCc1ccccc1)CNC(=O)c1cccs1 (configuration not stated) | -19.61%
66 | COC(=O)N1CCCN(Cn2nc(C)c(Br)c2C)CC1 | -78.94%
67 | O=C(NCCc1ccncc1)c1cccnc1OCC(F)(F)F | -160.3%
68 | Cc1nnc(N2CC[C@H](OCC3CC3)[C@@H](Cc3ccccc3)C2)s1.O=C(O)C(F)(F)F | -5.425%
69 | CCOc1ccc(CN2CCNC(C(=O)NC3CC3)C2)cc1CO (configuration not stated) | -11.99%
70 | COCCn1cc(CC(=O)Nc2cc(C)n(C)n2)c2ccccc21 | -50.35%
71 | COCC(=O)Nc1ccc2c(c1)C1(CCOCC1)CN2CCF.O=C(O)C(F)(F)F | -73.75%
72 | Cc1nc(CN2CCC3(CCN(Cc4cnn(C)c4)CC3)C2=O)cs1.O=C(O)C(F)(F)F.O=C(O)C(F)(F)F | -122%
73 | COCCN1CCC(NCc2cccnc2)C1 (configuration not stated) | -54.93%
74 | Fc1ccc(CN2CCC3(CC2)CCN(Cc2nccs2)CC3)cc1.O=C(O)C(F)(F)F.O=C(O)C(F)(F)F | 86.13%
75 | CC1CCN(CCCNC(=O)c2ccc(N(C)S(C)(=O)=O)cc2Cl)CC1 | -35.22%

Row | Compound | Percent Effect
76 | CCn1nccc1CNc1nc(N)nc2c1nc(C)n2C | -33.19%
77 | Cc1ccn(CCC(=O)NCc2ccc(C)o2)n1 | -117.2%
78 | COc1ccc(F)c(CN2CCCC(O)(CNCc3ncc[nH]3)C2=O)c1 (configuration not stated) | -101.4%
79 | CCn1nc(C)c2nc(C)nc(NCCc3ccccc3)c21 | 35.69%
80 | O=C(C1CCCC1)N1CCC(c2n[nH]c3nccnc23)CC1 | -90.69%
81 | Cc1ccc(OCCC(=O)N2CCCC(n3nc(C)nc3C)C2)cc1 (configuration not stated) | 0.003662%
82 | O=C(N[C@@H]1CCCNC1)C1(Oc2ccc(Cl)cc2)CCNCC1 | -19.49%
83 | CCC(CNC(=O)c1ccccn1)N1CCc2ccccc2C1 (configuration not stated) | 22.7%
84 | CCC(Nc1nc(CCN)nc2ccccc12)c1cc(C)ccn1 (configuration not stated) | -26.25%
85 | Cc1cc(F)ccc1-n1cc(O)c(C(N)=O)n1 | -184.1%
86 | CC(NC(=O)N1CCCCCC1)c1ccc(S(N)(=O)=O)cc1 (configuration not stated) | -106.8%
87 | Clc1cccnc1N1CCC(C2CCN(Cc3cccnc3)CC2)C1 (configuration not stated) | -53.88%
88 | CC(=O)NCC(=O)N1CCCC(C(=O)c2ccc(C(C)(C)C)cc2)C1 (configuration not stated) | -127.3%
89 | Brc1ccc(CN2CCC(NCc3ncc[nH]3)CC2)cc1 | 82.48%
90 | COc1ccc2c(C)c(C(=O)NCCCc3csc(N)n3)oc2c1 | -56.16%
91 | Cc1ccc2nc(C3CCCN3C(=O)c3cc(=O)[nH]c(=O)[nH]3)[nH]c2c1 (configuration not stated) | -24.73%
92 | CCNc1ncc(CN(CCN(C)C)Cc2ccc(C)s2)cn1 | 37.82%
93 | C1CCC(CO[C@@H]2CC[C@H]3[C@H]2OCCN3CC2CCOCC2)C1.O=C(O)C(F)(F)F | -55.18%
94 | O=C(NCCC(=O)N1CCCC1)c1cccnc1 | -130.5%
95 | Cc1ncsc1C(=O)NCCNc1ncccc1C#N | -35.74%
96 | O=C(C1CCOC1)N1C[C@H]2CN(Cc3ccncc3)C(=O)[C@H]2C1.O=C(O)C(F)(F)F (some centres not stated) | -110.3%
97 | OC(CNC1CCOCC1)c1ccc(Cl)c(F)c1 (configuration not stated) | 49.48%
